According to article PMC5540273 (PLoS ONE, 2017):
“And” between values parts separate entries of the source, which are not always exact repeats. Identical values can stand only once. Like-named read-outs stand apart in the source and are kept apart here.

How the values were obtained:
Conditions in all cases: concentration: 1 μM, replicates: in singlicate, n = 1
PAK4 = system: PAK4
PAK6 = system: PAK6
PAK7 = system: PAK7
PCTK1 = system: T1, PCTK1
T1 construct: gene CDK16

PCTK2 = system: T2, PCTK2
T2 construct: gene CDK17

PCTK3 = system: T3, PCTK3
T3 construct: gene CDK18

PDGFRA = system: PDGFRA
PDGFRB = system: PDGFRB
PDPK1 = system: PDPK1
PFTAIRE2 = system: PFTAIRE2
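Further: KINOMEscan kinase panel screen.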

Row | SMILES | %Inh (PAK4) | %Inh (PAK6) | %Inh (PAK7) | %Inh (PCTK1) | %Inh (PCTK2) | %Inh (PCTK3) | %Inh (PDGFRA) | %Inh (PDGFRB) | %Inh (PDPK1) | %Inh (PFTAIRE2) | %Inh (PAK6; 1 µM) | %Inh (PAK7; 1 µM) | %Inh (PCTK1; 1 µM) | %Inh (PCTK2; 1 µM) | %Inh (PDGFRB; 1 µM) | %Inh (PFTAIRE2; 1 µM) | %Inh (PAK4; 1 µM) | %Inh (PCTK3; 1 µM) | %Inh (PDGFRA; 1 µM) | %Inh (PDPK1; 1 µM)
1 | N#Cc1c(N2CCOCC2)sc(-c2ccn[nH]2)c1-c1ccc(Cl)cc1 | 15% | 29% | 0% | 0% | 0% | 7% | 3% | 12% | 0% | 0% | – | – | – | – | – | – | – | – | – | –
2 | COc1ccc(CNC(=O)NC2CCN(c3ccnc(Nc4ccc(OC)cc4)n3)C2)cc1 (stereo not drawn) [GSK1379727] | 0% | 0% | 1% | 0% | 0% | 4% | 0% | 20% | 0% | 7% | – | – | – | – | – | – | – | – | – | –
3 | NS(=O)(=O)c1cccc(-c2ccc3ncc(N4CCOCC4)nc3c2)c1 [GSK1535721] | 5% | 0% | 26% | 0% | 18% | 0% | 21% | 21% | 0% | 5% | – | – | – | – | – | – | – | – | – | –
4 | CC(=O)Nc1ccc(COc2ccc(Nc3ccnc4cc(-c5ccccn5)ccc34)cc2)cc1.Cl [GW440148] | 0% | 13% | 15% | 1% | 17% | 18% | 99.1% | 100% | 0% | 26% | – | – | – | – | – | – | – | – | – | –
5 | O=c1cc(N2CCOCC2)nc2n(Cc3cccc(C(F)(F)F)c3)ccn12 [GSK2297543] | 0% | 0% | 0% | 6% | 0% | 1% | 11% | 22% | 0% | 17% | – | – | – | – | – | – | – | – | – | –
6 | O=C(NOCC1CC1)c1ccc(F)c(F)c1Nc1ccc(I)cc1Cl | 0% | 0% | 3% | 0% | 0% | 1% | 0% | 8% | 0% | 0% | – | – | – | – | – | – | – | – | – | –
7 | COc1ccc(S(=O)(=O)NC2CCN(c3cc(C)nc(Nc4cccc(C#N)c4)n3)CC2)cc1.O=C(O)C(F)(F)F [GSK1653539] | 0% | 0% | 30% | 0% | 0% | 0% | 0% | 12% | 0% | 3% | – | – | – | – | – | – | – | – | – | –
8 | O=c1cc(N2CCOCC2)nc2n(Cc3cccc4ccccc34)ccn12 [GSK2333389] | 0% | 0% | 0% | 2% | 0% | 7% | 0% | 6% | 10% | 29% | – | – | – | – | – | – | – | – | – | –
9 | CN(C(=O)c1ccc(-c2cc(-c3c[nH]nc3-c3ccccn3)ccn2)cc1)C1CCOCC1 [GW810083] | 28% | 0% | 16% | 0% | 0% | 0% | 4% | 0% | 0% | 29% | – | – | – | – | – | – | – | – | – | –
10 | NS(=O)(=O)CCc1cccc(Nc2nccc(-c3c(-c4cccc(NC(=O)c5c(F)cccc5F)c4)nn4ccccc34)n2)c1 [GSK336735] | 0% | 16% | 4% | 10% | 0% | 23% | 90.1% | 100% | 1% | 25% | – | – | – | – | – | – | – | – | – | –
11 | NS(=O)(=O)c1cccc(-c2ccc3nccc(-c4cccc(S(N)(=O)=O)c4)c3c2)c1 [GW867253] | 0% | 0% | 6% | 0% | 0% | 0% | 0% | 1% | 0% | 19% | – | – | – | – | – | – | – | – | – | –
12 | CC(C)Oc1ccc2c(-c3ccnc(Nc4ccc(N5CCN(C)CC5)cc4)n3)cnn2n1 [GW696155] | 47% | 56% | 44% | 99.3% | 93.5% | 60% | 55% | 97.2% | 27% | 34% | – | – | – | – | – | – | – | – | – | –
13 | CC(C)(CN)c1nc(-c2ccc(Cl)c(O)c2)c(-c2ccncc2)[nH]1.O=C(O)C(F)(F)F [SB-477794] | 0% | – | – | – | – | 0% | 59% | – | 0% | – | 10% and 0% | 21% and 25% | 4% and 0% | 99.7% and 0% | 99.5% and 98.1% | 14% and 7% | – | – | – | –
14 | O=C1Cc2cc(Nc3nc(NCc4cccc(S(=O)(=O)C(F)(F)F)c4)ncc3C(F)(F)F)ccc2N1 | 100% | 0% | 0% | 19% | 0% | 1% | 0% | 16% | 0% | 0% | – | – | – | – | – | – | – | – | – | –
15 | Cl.Cl.Cl.Fc1ccc(-c2ncn(C3CCNCC3)c2-c2ccnc(Nc3ccccc3)n2)cc1 [SB-238039] | – | – | 10% | 0% | – | – | – | – | – | – | 0% and 11% | – | – | 0% and 4% | 52% and 13% | 0% and 21% | 9% and 12% | 0% and 6% | 0% and 26% | 6% and 0%
16 | COc1ccc(Nc2ncc(C#N)c(Nc3ccccc3C(N)=O)n2)cc1N1CCN(C)CC1.Cl [GSK1558669] | 99.2% | 93.9% | 99.9% | 99.2% | 98.2% | 88% | 97.9% | 100% | 37% | 97.6% | – | – | – | – | – | – | – | – | – | –
17 | Cn1ccc2ncnc(Oc3ccc(NC(=O)Nc4ccncc4)c(Cl)c3)c21 | 3% | 1% | 0% | 0% | 0% | 0% | 27% | 16% | 36% | 0% | – | – | – | – | – | – | – | – | – | –

Row | SMILES | %Inh (PAK4) | %Inh (PAK6) | %Inh (PAK7) | %Inh (PCTK1) | %Inh (PCTK2) | %Inh (PCTK3) | %Inh (PDGFRA) | %Inh (PDGFRB) | %Inh (PDPK1) | %Inh (PFTAIRE2) | %Inh (PAK6; 1 µM) | %Inh (PAK7; 1 µM) | %Inh (PCTK1; 1 µM) | %Inh (PCTK2; 1 µM) | %Inh (PDGFRB; 1 µM) | %Inh (PFTAIRE2; 1 µM) | %Inh (PAK4; 1 µM) | %Inh (PCTK3; 1 µM) | %Inh (PDGFRA; 1 µM) | %Inh (PDPK1; 1 µM)
18 | c1ccc(-c2cc(-c3c[nH]nc3-c3ccccn3)ccn2)cc1 [GW576604] | 0% | 0% | 0% | 0% | 0% | 36% | 0% | 17% | 0% | 16% | – | – | – | – | – | – | – | – | – | –
19 | COc1ccc(Nc2nccc(N3CCC(NC(=O)Nc4cc(C)ccc4C)C3)n2)cc1 (stereo not drawn) [GSK1379741] | 0% | 0% | 0% | 3% | 9% | 6% | 0% | 2% | 0% | 13% | – | – | – | – | – | – | – | – | – | –
20 | O=c1cc(N2CCOCC2)nc2n(Cc3cccc(F)c3)ccn12 [GSK2297430] | 0% | 0% | 0% | 5% | 0% | 27% | 0% | 12% | 32% | 7% | – | – | – | – | – | – | – | – | – | –
21 | Nc1nccc(-c2c(-c3ccc(F)cc3)ncn2C2CCN(CC(F)(F)F)CC2)n1 [SB-236560] | 16% | 0% | 0% | 1% | 0% | 0% | 3% | 0% | 0% | 23% | – | – | – | – | – | – | – | – | – | –
22 | CCn1cnc2c(N)ncnc21 [GW345098] | 6% | 13% | 11% | 0% | 0% | 0% | 0% | 24% | 11% | 3% | – | – | – | – | – | – | – | – | – | –
23 | CC(C)(C)n1cnc2c(N)ncnc21 [SKF-97359] | 21% | 0% | 6% | 0% | 0% | 0% | 0% | 0% | 0% | 8% | – | – | – | – | – | – | – | – | – | –
24 | C[C@@H](Oc1cc(-n2cnc3ccc(NC(=O)NC(C)(C)C)cc32)sc1C(N)=O)c1ccccc1Cl [GSK346294] | 0% | 2% | 29% | 0% | 9% | 14% | 4% | 22% | 0% | 11% | – | – | – | – | – | – | – | – | – | –
25 | Cc1cccc(-c2nc(Nc3ccc4ncsc4c3)c3ccccc3n2)n1 [GW867588] | 8% | 0% | 8% | 0% | 0% | 0% | 33% | 0% | 0% | 0% | – | – | – | – | – | – | – | – | – | –
26 | CCCCCc1nc2c(N)ncnc2n1CCCCC [SKF-97255] | 6% | 0% | 0% | 0% | 0% | 0% | 0% | 73% | 0% | 0% | – | – | – | – | – | – | – | – | – | –
27 | Cc1c2ccc(N(C)c3ccnc(Nc4cccc(S(N)(=O)=O)c4)n3)cc2nn1Cc1ccccc1.Cl.Cl [GW787226] | 0% | 0% | 10% | 0% | 0% | 4% | 99.7% | 100% | 0% | 0% | – | – | – | – | – | – | – | – | – | –
28 | CCc1nc(-c2cccc(C)c2)c(-c2ccnc(NCc3ccccc3)c2)s1 | 22% | 11% | 0% | 0% | 13% | 0% | 30% | 39% | 3% | 7% | – | – | – | – | – | – | – | – | – | –
29 | COc1cc2c(cc1OC[C@@H](O)CO)ncc1c3ccc(C#N)cc3[nH]c21 | 0% | 0% | 11% | 0% | 0% | 0% | 99.2% | 91.4% | 8% | 6% | – | – | – | – | – | – | – | – | – | –
30 | CNc1ncnc2[nH]ncc12 [SKF-18355] | 0% | 0% | 0% | 0% | 0% | 0% | 0% | 0% | 0% | 12% | – | – | – | – | – | – | – | – | – | –
31 | O=C(Nc1cccc(-c2nn3ncccc3c2-c2ccnc(Nc3cccc(C(F)(F)F)c3)n2)c1)c1c(F)cccc1F [GSK299495] | 0% | 0% | 0% | 6% | 0% | 23% | 0% | 99.7% | 0% | 0% | – | – | – | – | – | – | – | – | – | –
32 | Cc1nnc(-c2ccc3ncc(-c4ccc(S(C)=O)cc4)n3c2)o1 (stereo not drawn) | 0% | 0% | 5% | 14% | 0% | 0% | 42% | 80% | 0% | 0% | – | – | – | – | – | – | – | – | – | –
33 | Cc1cn2c(=O)cc(N3CCOCC3)nc2n1Cc1cccc(Cl)c1Cl [GSK2334006] | 0% | 2% | 0% | 5% | 9% | 13% | 0% | 31% | 25% | 22% | – | – | – | – | – | – | – | – | – | –
